{
  "source": "the supplement of paper PMC8728848",
  "assay_in_all_cases": "glycan array binding signal (z-score within array); higher = stronger binding",
  "conditions_in_all_cases": "glycan notation: IUPAC condensed, linker removed",
  "key": {"[1]": {"target": "Fuc(a1-2)Gal(b1-3)GalNAc(b1-3)Gal(a1-4)Gal(b1-4)Glc", "procedure,_shortened": "(§1)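 Glycan array binding is given as a within-array Z-score, which can be read as non-binding when negative. The arrays, 3228 of them, came from the Consortium for Functional Glycomics database and were retained only where the protein sequence was available. Z-scores were averaged across arrays of the same protein sequence at different concentrations or buffers and across linkers.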"}, "[2]": {"target": "Fuc(a1-2)Gal(b1-3)GlcNAc(b1-2)Man(a1-3)[Fuc(a1-2)Gal(b1-3)GlcNAc(b1-2)Man(a1-6)]Man(b1-4)GlcNAc(b1-4)GlcNAc", "procedure,_shortened": "as §1"}, "[3]": {"target": "Fuc(a1-2)Gal(b1-3)GlcNAc(b1-3)Gal(b1-4)Glc", "procedure,_shortened": "as §1"}, "[4]": {"target": "Fuc(a1-2)Gal(b1-3)GlcNAc(b1-3)GalNAc", "procedure,_shortened": "as §1"}, "[5]": {"target": "Fuc(a1-2)Gal(b1-3)[Fuc(a1-4)]GlcNAc", "procedure,_shortened": "as §1"}, "[6]": {"target": "Fuc(a1-2)Gal(b1-3)[Fuc(a1-4)]GlcNAc(b1-3)[Gal(b1-4)GlcNAc(b1-6)]Gal(b1-4)Glc", "procedure,_shortened": "as §1"}, "[7]": {"target": "Fuc(a1-2)Gal(b1-4)GlcNAc(b1-3)Gal(b1-4)GlcNAc(b1-3)Gal(b1-4)GlcNAc", "procedure,_shortened": "as §1"}, "[8]": {"target": "Fuc(a1-2)Gal(b1-4)[Fuc(a1-3)]GlcNAc(b1-3)[Neu5Ac(a2-6)Gal(b1-4)GlcNAc(b1-6)]Gal(b1-4)Glc", "procedure,_shortened": "as §1"}, "[9]": {"target": "Fuc(a1-2)Gal3S(b1-4)GlcNAc", "procedure,_shortened": "as §1"}, "[10]": {"target": "Fuc(a1-2)[Gal(a1-3)]Gal(b1-3)GalNAc(b1-3)Gal(a1-4)Gal(b1-4)Glc", "procedure,_shortened": "as §1"}, "[11]": {"target": "Fuc(a1-2)[Gal(a1-3)]Gal(b1-3)GlcNAc", "procedure,_shortened": "as §1"}, "[12]": {"target": "Fuc(a1-2)[Gal(a1-3)]Gal(b1-4)GlcNAc(b1-3)GalNAc", "procedure,_shortened": "as §1"}, "[13]": {"target": "Fuc(a1-2)[GalNAc(a1-3)]Gal(b1-3)GalNAc(b1-3)Gal(a1-4)Gal(b1-4)Glc", "procedure,_shortened": "as §1"}, "[14]": {"target": "Fuc(a1-2)[GalNAc(a1-3)]Gal(b1-4)[Fuc(a1-3)]GlcNAc", "procedure,_shortened": "as §1"}, "[15]": {"target": "Fuc(a1-3)[Gal(b1-4)]GlcNAc(b1-2)Man(a1-3)[Fuc(a1-3)[Gal(b1-4)]GlcNAc(b1-2)Man(a1-6)]Man(b1-4)GlcNAc(b1-4)[Fuc(a1-6)]GlcNAc", "procedure,_shortened": "as §1"}, "Gal(a1-4)Gal(b1-4)Glc": {"target": "Gal(a1-4)Gal(b1-4)Glc", "procedure,_shortened": "as §1"}, "Gal(a1-4)Gal(b1-4)GlcNAc": {"target": "Gal(a1-4)Gal(b1-4)GlcNAc", "procedure,_shortened": "as §1"}, "[16]": {"target": "Gal(a1-4)Gal(b1-4)GlcNAc(b1-3)Gal(b1-4)Glc", "procedure,_shortened": "as §1"}, "Gal(b1-2)Gal": {"target": "Gal(b1-2)Gal", "procedure,_shortened": "as §1"}, "[17]": {"target": "Gal(b1-3)GalNAc(a1-3)[Fuc(a1-2)]Gal(b1-4)Glc", "procedure,_shortened": "as §1"}, "[18]": {"target": "Gal(b1-3)GalNAc(b1-4)[Neu5Ac(a2-3)]Gal(b1-4)Glc", "procedure,_shortened": "as §1"}, "[19]": {"target": "Gal(b1-3)GlcNAc(b1-2)[Gal(b1-3)GlcNAc(b1-6)]Man(a1-6)[Gal(b1-3)GlcNAc(b1-2)Man(a1-3)]Man(b1-4)GlcNAc(b1-4)GlcNAc", "procedure,_shortened": "as §1"}, "[20]": {"target": "Gal(b1-3)GlcNAc(b1-3)Gal(b1-4)GlcNAc(b1-6)[Gal(b1-3)GlcNAc(b1-3)]Gal(b1-4)Glc", "procedure,_shortened": "as §1"}, "[21]": {"target": "Gal(b1-3)[Neu5Ac(a2-6)]GalNAc", "procedure,_shortened": "as §1"}, "[22]": {"target": "Gal(b1-4)GlcNAc(a1-6)Gal(b1-4)GlcNAc", "procedure,_shortened": "as §1"}, "[23]": {"target": "Gal(b1-4)GlcNAc(b1-2)Man(a1-6)[GlcNAc(b1-2)Man(a1-3)]Man(b1-4)GlcNAc(b1-4)GlcNAc", "procedure,_shortened": "as §1"}, "[24]": {"target": "Gal(b1-4)GlcNAc(b1-2)[Gal(b1-4)GlcNAc(b1-4)]Man(a1-3)[Gal(b1-4)GlcNAc(b1-2)Man(a1-6)]Man(b1-4)GlcNAc(b1-4)GlcNAc", "procedure,_shortened": "as §1"}, "[25]": {"target": "Gal(b1-4)GlcNAc(b1-2)[Gal(b1-4)GlcNAc(b1-4)]Man(a1-3)[GlcNAc(b1-4)][Gal(b1-4)GlcNAc(b1-2)Man(a1-6)]Man(b1-4)GlcNAc(b1-4)GlcNAc", "procedure,_shortened": "as §1"}, "[26]": {"target": "Gal(b1-4)GlcNAc(b1-3)Gal(b1-4)GlcNAc(b1-3)Gal(b1-4)GlcNAc(b1-3)Gal(b1-4)GlcNAc(b1-2)Man(a1-3)[Gal(b1-4)GlcNAc(b1-3)Gal(b1-4)GlcNAc(b1-3)Gal(b1-4)GlcNAc(b1-3)Gal(b1-4)GlcNAc(b1-2)Man(a1-6)]Man(b1-4)GlcNAc(b1-4)[Fuc(a1-6)]GlcNAc", "procedure,_shortened": "as §1"}, "[27]": {"target": "Gal(b1-4)GlcNAc(b1-3)Gal(b1-4)GlcNAc(b1-6)[Gal(b1-3)]GalNAc", "procedure,_shortened": "as §1"}, "[28]": {"target": "Gal(b1-4)GlcNAc(b1-3)[Gal(b1-4)GlcNAc(b1-6)]Gal(b1-4)GlcNAc", "procedure,_shortened": "as §1"}},
  "note": "The full list was thinned out, with the strongest signals kept by preference.",
  "data": [
    {"binder": "Awp1 (Candida glabrata) (protein) MSLITIFAFLIKATLVLSLDILTPTTLTGDQTFNEDVSVVSSLTLNDGSQYLFNNLLQIAPSSASVTANALAAVSVFTFSLPPSSSLSNSGTLIISNSNTGPSTEQHIVITPNVMANTGTITLSLAHTNTDSSSTLIIDPVTFYNTGTINYESIGSETNDPSLTGNILSIGSSGRTLQNLGTINLNAANSYYLLGTITENSGSINVQKGFLYVNALDFIGNTINLSTTTALAFISPVSQVVRVRGVFFGNIIASVGSSGTFSYNTQTGILTVTTNGVYSYDIGCGYNPALMSGQQETLSFQGNPYDTFLVLVNQPIPSDLTCAAVSSSITPSSSVEPSSSVVPSSSVEPSSSVEPSSSVEPSSSVEPSSSVEPSSSVEPSSSVEPSSSVEPSSSVEPSSSVEPSSSVEPSSSVEPSSSVEPSSSVEPSSSVEPSSSVEPSSSVEPSSSVEPSSSVEPSSLIVPSSSVEPSSSVLPSSSVVPSSSVEPSTPPIPSSSVEPSSSVVPSSPAVPSSSVEPSTPPIPSSSVVSASVFDTSSTLPSSPSVPPSSVSPSTISTPSSSAAPSSFCPTCVSSGTPPAPSSSAIVPTSSAGGGNGGDNREPGAAGQPGAAGQPGAAGQPGAAGQPGAAGQPGAAGQPGAAGQPGAAGQPGAAGQPGAAGQPGAGFGVGSEQPTPGAGAGSGSADGNQSGTGSGTGNGQQGSGQAGSGQAGSGQEGSGQAGSGQAGSGQAGSGQAGSGQAGLDNTASGQSEGGQASAMDGDQSGRDGQSNSGSLLQPNAQQGTGSGTGSDIGADQASGESPGQIGDAQPGSGTDQSSGRHSLAAEARTSQSHSLAADARTRSTTRQTSVIAPDTAPGTASGTAPGTAPGTAVVTTFHGCGTVNHKGMINILLALALLVLL", "values": [
      {"measurement": "glycan array binding signal (z-score)", "setting": "[1]", "value": -0.191},
      {"measurement": "glycan array binding signal (z-score)", "setting": "[2]", "value": 3.11},
      {"measurement": "glycan array binding signal (z-score)", "setting": "[3]", "value": -0.568},
      {"measurement": "glycan array binding signal (z-score)", "setting": "[4]", "value": -0.915},
      {"measurement": "glycan array binding signal (z-score)", "setting": "[5]", "value": 0.456},
      {"measurement": "glycan array binding signal (z-score)", "setting": "[6]", "value": 2.29},
      {"measurement": "glycan array binding signal (z-score)", "setting": "[7]", "value": 0.341},
      {"measurement": "glycan array binding signal (z-score)", "setting": "[8]", "value": 0.4},
      {"measurement": "glycan array binding signal (z-score)", "setting": "[9]", "value": 0.168},
      {"measurement": "glycan array binding signal (z-score)", "setting": "[10]", "value": -0.456},
      {"measurement": "glycan array binding signal (z-score)", "setting": "[11]", "value": -0.399},
      {"measurement": "glycan array binding signal (z-score)", "setting": "[12]", "value": -1.3},
      {"measurement": "glycan array binding signal (z-score)", "setting": "[13]", "value": 0.017},
      {"measurement": "glycan array binding signal (z-score)", "setting": "[14]", "value": -1.15},
      {"measurement": "glycan array binding signal (z-score)", "setting": "[15]", "value": 2.28},
      {"measurement": "glycan array binding signal (z-score)", "setting": "Gal(a1-4)Gal(b1-4)Glc", "value": 2.6},
      {"measurement": "glycan array binding signal (z-score)", "setting": "Gal(a1-4)Gal(b1-4)GlcNAc", "value": 1.02},
      {"measurement": "glycan array binding signal (z-score)", "setting": "[16]", "value": 0.176},
      {"measurement": "glycan array binding signal (z-score)", "setting": "Gal(b1-2)Gal", "value": -1.15},
      {"measurement": "glycan array binding signal (z-score)", "setting": "[17]", "value": 3.43},
      {"measurement": "glycan array binding signal (z-score)", "setting": "[18]", "value": -0.686},
      {"measurement": "glycan array binding signal (z-score)", "setting": "[19]", "value": 2.35},
      {"measurement": "glycan array binding signal (z-score)", "setting": "[20]", "value": 2.29},
      {"measurement": "glycan array binding signal (z-score)", "setting": "[21]", "value": -0.433},
      {"measurement": "glycan array binding signal (z-score)", "setting": "[22]", "value": 3},
      {"measurement": "glycan array binding signal (z-score)", "setting": "[23]", "value": 0.086},
      {"measurement": "glycan array binding signal (z-score)", "setting": "[24]", "value": -0.236},
      {"measurement": "glycan array binding signal (z-score)", "setting": "[25]", "value": -0.307},
      {"measurement": "glycan array binding signal (z-score)", "setting": "[26]", "value": 2.42},
      {"measurement": "glycan array binding signal (z-score)", "setting": "[27]", "value": 0.7},
      {"measurement": "glycan array binding signal (z-score)", "setting": "[28]", "value": -0.342}
    ]}
  ]
}
